# Inconclusive results are not listed. Entries that show only a call come without a potency. Some structures have more than one record in an assay (separate samples or runs), and their calls can disagree. Calls of active or inactive are those of the source. Unless noted, the call rests on the fitted dose curve; in most records, active means well fitted curve in the direction sought with a large enough effect in the repeat runs; inconclusive means weak or mixed curves; inactive means no such curve, though single readings can be large; an effect the other way counts as inactive or inconclusive.
# Experiment: qHTS assay for small molecule disruptors of the mitochondrial membrane potential - cell viability (AID 720634; calls by dose curve;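 further: human HepG2 liver cancer cells; nearly all actives have a fitted effect of over 20% in size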)
# Conditions: HepG2 viability, ATP luminescence (CellTiter-Glo), 1 h; series mostly up to 83.2 µM; activity change, negative = cytotoxicity: at the top concentration
# Procedure, shortened: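 HepG2, 1 hr compound, 37 C. ATP luminescence via CellTiter-Glo, 30 min RT, same well as m-MPI.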
row,SMILES,Potency
1,CC(=O)Oc1ccc(C)cc1,inactive
2,O=S(=O)(O)c1ccccc1,inactive
3,N#Cc1ccccc1,inactive
4,CC(C)CC(C)O (stereo not given),inactive
5,N[C@H](Cc1c[nH]c2ccccc12)C(=O)O,inactive
6,CC(C)(C#N)c1cc(Cn2cncn2)cc(C(C)(C)C#N)c1,inactive
7,CC(C)=CCl,inactive
8,CN(C)CCOC(=O)COc1ccc(Cl)cc1,inactive
9,COc1cc(OC)c(C(=O)CCCN2CCCC2)c(OC)c1,inactive
10,CC(C)c1cccc(C(C)C)c1,inactive
11,O=[N+]([O-])c1ccc2nc[nH]c2c1,inactive

# Experiment: qHTS assay for small molecule disruptors of the mitochondrial membrane potential (AID 720635); further: potency means the concentration at half of the fitted maximal effect
# Conditions: HepG2 mitochondrial membrane potential, Mito-MPS dye ratio; series mostly up to 83.2 µM; ratio activity, negative = MMP loss: at the top concentration
# Procedure, shortened: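 Mitochondrial membrane potential tracked with Mito-MPS dye, red aggregates (ex 540/em 590 nm) against green monomers (ex 490/em 535 nm). Compound treatment 1 hr at 37C, dye 30 min in HepG2.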
SMILES,"ratio activity, negative = MMP loss",Potency
CC(=O)OC1CC(C)OC(C)O1 (stereo not given),-4.33% (inactive),
CCc1ccccc1CC,5.07% [at 17.9 µM] (inactive),
CCNc1cccc(C)c1,10.3% (inactive),
CC(=O)Oc1ccc(C)cc1,-14.6% (inactive),
CC(C)(Oc1ccc(CCNC(=O)c2ccc(Cl)cc2)cc1)C(=O)O,7.06% [at 39.1 µM] (inactive),
O=c1[nH]cnc2[nH]ncc12,-14.6% [at 95.3 µM] (inactive),
O=S(=O)(O)c1ccccc1,4.03% (inactive),
CC(=O)OCc1ccco1,-10.6% (inactive),
N#Cc1ccccc1,,inactive
CC(=O)OCc1ccccc1,7.08% (inactive),
COc1ccc(N)c(C)c1,,inactive
O=C(O)c1ccc(C(=O)O)c(C(=O)O)c1,,inactive
CC(C)CC(C)O (stereo not given),27.2% (inactive),
CCCCCCCCCCO,30.9% (inactive),
N[C@H](Cc1c[nH]c2ccccc12)C(=O)O,-9.2% (inactive),
CCNc1ccccc1,,24.8 µM (active) and inactive
CC1(C)NC(=O)NC1=O,-9.38% [at 95.3 µM] (inactive),
CCO[Si](CCC#N)(OCC)OCC,,inactive
CC(O)CC(C)(C)O (stereo not given),13.9% [at 95.3 µM] (inactive),
Nc1ccc(Cl)c(N)c1,,68.8 µM (active)
O=[N+]([O-])c1ccc2nc[nH]c2c1,,27.3 µM (active)
COc1ccc(C)cc1N,,inactive
CCCCCC(=O)O,,inactive
OCc1cccc(Oc2ccccc2)c1,,54.5 µM (active)

# Experiment: qHTS assay to test for compound auto fluorescence at 590 nm (red) in HepG2 cells (AID 720674)
# Conditions: HepG2 autofluorescence, red 540/590 nm, 1 h; series mostly up to 91.3 µM; fluorescence, relative to Rose Bengal: at the top concentration
# Procedure, shortened: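 1 hr compound incubation on HepG2 cells, 37 C, 5% CO2; plate read ex 540 nm / em 590 nm; intensities reported as Rose Bengal sodium equivalents.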
SMILES,outcome,"fluorescence, relative to Rose Bengal"
C=C(C)[C@H]1CC=C(C)C(=O)C1,inactive,
CCNc1cccc(C)c1,inactive,
CC(C)(Oc1ccc(CCNC(=O)c2ccc(Cl)cc2)cc1)C(=O)O,inactive,
O=c1[nH]cnc2[nH]ncc12,inactive,
O=S(=O)(O)c1ccccc1,inactive,
O=C(O)Cn1c(=O)n(Cc2ccc(Br)cc2F)c(=O)c2ccc(Cl)cc21,,0.012% (inactive)
CC(=O)OCc1ccccc1,inactive,
COc1ccc(N)c(C)c1,inactive,
CC(C)CC(C)O (stereo not given),inactive,
N[C@H](Cc1c[nH]c2ccccc12)C(=O)O,inactive,
COC(=O)CCCC(=O)OC,inactive,
CCNc1ccccc1,inactive,
O=S(=O)(O)c1ccc(N=Nc2c(O)ccc3cc(S(=O)(=O)O)ccc23)cc1,inactive,
CCO[Si](CCC#N)(OCC)OCC,inactive,
CC(O)CC(C)(C)O (stereo not given),inactive,
OC1C(O)C(O)C(O)C(O)C1O (stereo not given),inactive,
COc1cc(OC)c(C(=O)CCCN2CCCC2)c(OC)c1,inactive,
CC(=O)OCCOC(C)=O,inactive,
C[C@]12CCC(=O)C=C1CC[C@@H]1[C@@H]2[C@@H](O)C[C@@]2(C)[C@H]1CC[C@]2(O)C(=O)CO,inactive,
CC(C)c1cccc(C(C)C)c1,inactive,
O=[N+]([O-])c1ccc2nc[nH]c2c1,inactive,
COc1ccc(C)cc1N,inactive,
COc1ccc(CCC(C)=O)cc1,,0.514% (inactive)
OCc1cccc(Oc2ccccc2)c1,inactive,

# Experiment: qHTS assay to test for compound auto fluorescence at 535 nm (green) in HepG2 cells (AID 720675)
# Conditions: green autofluorescence 485/535 nm, 1 h; series mostly up to 91.3 µM; fluorescence, % of fluorescein control: at the top concentration
SMILES,outcome,"fluorescence, % of fluorescein control"
CCc1ccccc1CC,inactive,
C=C(C)[C@H]1CC=C(C)C(=O)C1,inactive,
CC(C)(Oc1ccc(CCNC(=O)c2ccc(Cl)cc2)cc1)C(=O)O,inactive,
O=C(O)Cn1c(=O)n(Cc2ccc(Br)cc2F)c(=O)c2ccc(Cl)cc21,,0.0232% (inactive)
CC(=O)OCc1ccco1,inactive,
N#Cc1ccccc1,inactive,
CC(=O)OCc1ccccc1,inactive,
COc1ccc(N)c(C)c1,inactive,
O=C(O)c1ccc(C(=O)O)c(C(=O)O)c1,inactive,
CC(C)CC(C)O (stereo not given),inactive,
CCCCCCCCCCO,inactive,
COC(=O)CCCC(=O)OC,inactive,
CCNc1ccccc1,inactive,
CC(C)(C#N)c1cc(Cn2cncn2)cc(C(C)(C)C#N)c1,inactive,
CC1(C)NC(=O)NC1=O,inactive,
CCO[Si](CCC#N)(OCC)OCC,inactive,
Nc1ccc(Cl)c(N)c1,inactive,
CC(=O)OCCOC(C)=O,inactive,
CC(C)c1cccc(C(C)C)c1,inactive,
O=[N+]([O-])c1ccc2nc[nH]c2c1,inactive,
COc1ccc(CCC(C)=O)cc1,,0.129% (inactive)
CCCCCC(=O)O,inactive,
CC(C)CCCCCCCOC(=O)CCCCC(=O)OCCCCCCCC(C)C,inactive,

# Experiment: qHTS assay to test for compound auto fluorescence at 460 nm (blue) in HEK293 cells (AID 720678)
# Conditions: blue autofluorescence 405/460 nm; series mostly up to 91.3 µM; fluorescence, % of triamterene: at the top concentration
# Procedure, shortened: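 HEK293 cells (2,000 per well, medium with 10% dialyzed FBS) attached for 4-5 hr at 37C, then received compound and stood overnight at 37C, 5% CO2. Blue fluorescence was read at Ex/Em 405/460 nm and expressed relative to triamterene.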
SMILES,outcome,"fluorescence, % of triamterene"
CC(=O)OC1CC(C)OC(C)O1 (stereo not given),inactive,
CCc1ccccc1CC,inactive,
C=C(C)[C@H]1CC=C(C)C(=O)C1,inactive,
CCNc1cccc(C)c1,inactive,
CC(=O)Oc1ccc(C)cc1,inactive,
CC(C)(Oc1ccc(CCNC(=O)c2ccc(Cl)cc2)cc1)C(=O)O,inactive,
O=c1[nH]cnc2[nH]ncc12,inactive,
O=S(=O)(O)c1ccccc1,inactive,
O=C(O)Cn1c(=O)n(Cc2ccc(Br)cc2F)c(=O)c2ccc(Cl)cc21,,0.104% (inactive)
CC(=O)OCc1ccco1,inactive,
N#Cc1ccccc1,inactive,
CC(=O)OCc1ccccc1,inactive,
COc1ccc(N)c(C)c1,inactive,
O=C(O)c1ccc(C(=O)O)c(C(=O)O)c1,inactive,
CC(C)CC(C)O (stereo not given),inactive,
CCCCCCCCCCO,inactive,
N[C@H](Cc1c[nH]c2ccccc12)C(=O)O,inactive,
COC(=O)CCCC(=O)OC,inactive,
CCNc1ccccc1,inactive,

SMILES,outcome,"fluorescence, % of triamterene"
CC(C)(C#N)c1cc(Cn2cncn2)cc(C(C)(C)C#N)c1,inactive,
O=S(=O)(O)c1ccc(N=Nc2c(O)ccc3cc(S(=O)(=O)O)ccc23)cc1,inactive,
CC1(C)NC(=O)NC1=O,inactive,
CCO[Si](CCC#N)(OCC)OCC,inactive,
CC(C)=CCl,inactive,
CN(C)CCOC(=O)COc1ccc(Cl)cc1,inactive,
CC(O)CC(C)(C)O (stereo not given),inactive,
Nc1ccc(Cl)c(N)c1,inactive,
OC1C(O)C(O)C(O)C(O)C1O (stereo not given),inactive,
COc1cc(OC)c(C(=O)CCCN2CCCC2)c(OC)c1,inactive,
CC(=O)OCCOC(C)=O,inactive,
C[C@]12CCC(=O)C=C1CC[C@@H]1[C@@H]2[C@@H](O)C[C@@]2(C)[C@H]1CC[C@]2(O)C(=O)CO,inactive,
CC(C)c1cccc(C(C)C)c1,inactive,
O=[N+]([O-])c1ccc2nc[nH]c2c1,inactive,
COc1ccc(C)cc1N,inactive,
COc1ccc(CCC(C)=O)cc1,,0.145% (inactive)
CCCCCC(=O)O,inactive,
OCc1cccc(Oc2ccccc2)c1,inactive,
CC(C)CCCCCCCOC(=O)CCCCC(=O)OCCCCCCCC(C)C,inactive,
